Assay [1] is described as follows: qHTS assay to identify small molecule agonists of the vitamin D receptor (VDR) signaling pathway - cell viability counter screen (AID 743224). Further: nearly all actives have a fitted effect of over 50% in size. The method in brief:
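Counter screen for cytotoxicity: VDR-bla cells at 2,000 cells/well, 16 h compound exposure, then CellTiter-Glo luminescence after the beta-lactamase measurement.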

Assay [2] can be described thus: qHTS assay to identify small molecule antagonists of the vitamin D receptor (VDR) signaling pathway - cell viability counter screen (AID 743225). Further: nearly all actives have a fitted effect of over 50% in size. The method in brief: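 Cytotoxicity counter screen read by CellTiter-Glo luminescence (30 min, room temperature) in the same wells as the VDR-bla antagonist readout. HEK 293T VDR-UAS-bla cells had 16 h at 37C with compound and 3 nM (final) 1-alpha,25-dihydroxyvitamin D3, then 2 h with FRET substrate.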
(In general: In qHTS, concentration-response curves come from the screen itself.)

Assay [3] can be described thus: qHTS assay to identify small molecule agonists of the NFkB signaling pathway (AID 1159509; active means well fitted curve in the direction sought with a large enough effect in the signal ratio in the repeat runs, not every such curve was filed as active; the % refers to the signal ratio). Summed up: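 Pathway activation was measured in ME-180 cells stably expressing beta-lactamase under NF-kB response element control. Substrate cleavage was read as the 460/530 nm emission shift after 5 hr compound incubation.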
Assay [4] in a line: qHTS assay to identify small molecule agonists of the NFkB signaling pathway - cell viability counter screen (AID 1159515; calls by dose curve; further: nearly all actives have a fitted effect of over 55% in size). The method in brief: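 Counter screen run alongside the NFkB-bla agonist assay: ME-180 reporter cells exposed to compounds for 5 hr, then lysed with CellTiter-Glo in the same wells. Luminescence, read after 30 min, reflects viable cells.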
Assay [5] in a line: qHTS assay to identify small molecule agonists of the endoplasmic reticulum stress response signaling pathway (AID 1159516; active means well fitted activation curve with a large enough effect in the signal ratio in the repeat runs, not every such curve was filed as active; the % refers to the signal ratio). The method in brief:
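For this screen, HeLa cells stably carrying beta-lactamase under the ER stress response element received test compounds, positive controls or DMSO for 5 hr at 37 C; B/G FRET substrate was then added and dual-wavelength emission recorded.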

A short description of assay [6]: qHTS assay to identify small molecule agonists of the endoplasmic reticulum stress response signaling pathway - cell viability counter screen (AID 1159517; calls by dose curve; further: nearly all actives have a fitted effect of over 50% in size). The method in brief: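 Cpd-treated ESRE-bla HeLa (5 hr, 37 C) → LiveBLAzer 2 hr RT → CellTiter-Glo 30 min RT → luminescence.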
Assay [7] in a line: qHTS assay to identify small molecule antagonists of the retinoid-related orphan receptor gamma (ROR-gamma) signaling pathway - cell viability counter screen (AID 1159520). Further: nearly all actives have a fitted effect of over 50% in size. The method in brief: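 Tet-on ROR gamma CHO cells (1,000/well) were plated 4 hr, given compounds in DMSO for 2 hr at 37 C, then induced with 1 uM final doxycycline for 16 hr. Viability was read as ATP by CellTiter-Glo luminescence after 30 min.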

In assay [8] the target is Nuclear receptor ROR-gamma (Homo sapiens) (UniProt P51449). Briefly: qHTS assay to identify small molecule antagonists of the retinoid-related orphan receptor gamma (ROR-gamma) signaling pathway (AID 1159521). The method in brief: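 Antagonist read-out: drop in luminescence (ONE-Glo) from an RORE-LUC reporter in CHO cells with doxycycline-inducible ROR-gamma; 2 hr compound pretreatment, 1 uM doxycycline, 16 hr incubation at 37 C.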

A short description of assay [9]: qHTS assay to identify small molecule agonists of the AP-1 signaling pathway - cell viability counter screen (AID 1159525; calls by dose curve; further: nearly all actives have a fitted effect of over 55% in size). The method in brief:
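Each titration point was normalised to DMSO and tetra n-octyl ammonium bromide controls. The read was Cell Titer Glo luminescence after 30 min at RT, following 5 h compound exposure of ME-180 AP-1-bla cells at 37 °C.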

A short description of assay [10]: qHTS assay to identify small molecule agonists of the AP-1 signaling pathway (AID 1159526; calls by dose curve).
Assay [11] deals with Retinoic acid receptor RXR-alpha (Homo sapiens) (UniProt P19793). Briefly: qHTS assay to identify small molecule agonists of the RXR signaling pathway (AID 1159527; calls by dose curve; further: nearly all actives have a fitted effect of over 35% in size). Summed up:
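Agonist-mode beta-lactamase reporter assay: HEK 293T RXR-alpha-UAS-bla cells treated 16 hr at 37 C with compounds, 9-cis retinoic acid as positive control. LiveBLAzer FRET substrate, 405 nm excitation, 460/530 nm emission.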

A short description of assay [12]: qHTS assay to identify small molecule antagonists of the retinoid acid receptor (RAR) signaling pathway - cell viability counter screen (AID 1159551). Further: nearly all actives have a fitted effect of over 35% in size. The method in brief:
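Measured by luminescent ATP detection, viability reflects C3RL4 cells treated 6 h at 37 C with test chemicals in the presence of 1 uM (final) retinol.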

A short description of assay [13]: qHTS assay to identify small molecule antagonists of the retinoic acid receptor (RAR) signaling pathway (AID 1159552; further: nearly all actives have a fitted effect of over 50% in size). Summed up:
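Luminescent RARE reporter read-out in C3RL4 cells: 6 hr co-treatment at 37 C of test compounds with retinol at 1 uM final. Cells plated overnight beforehand; luciferase reagent incubated 30 min at room temperature before reading.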

The nature of assay [14]: qHTS assay to identify small molecule agonists of the retinoic acid receptor (RAR) signaling pathway (AID 1159553). The conditions noted are these: C3RL4 RARE luciferase reporter, agonist, 6 h; activation: at 73.3 µM (top of the series). Summed up:
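6 hr compound exposure (DMSO vehicle) of overnight-plated C3RL4 RARE-luc cells at 37 C; luminescence quantified after 30 min RT with luciferase reagent.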

Assay [15] concerns the target Luciferin 4-monooxygenase (Photinus pyralis) (UniProt P08659). Briefly: qHTS assay to identify small molecule inhibitors of firefly luciferase (AID 1224835). Further: nearly all actives have a fitted effect of over 25% in size. Summed up: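 Quantitative HTS format; KM concentrations of both substrates. Purified P. pyralis FLuc activity quantified from luminescence images.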
A short description of assay [16]: qHTS assay to identify small molecule agonists of the constitutive androstane receptor (CAR) signaling pathway - cell viability counter screen (AID 1224836). Further: nearly all actives have a fitted effect of over 45% in size. The method in brief: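 Cell viability multiplexed with the CAR agonist screen: CellTiter-Fluor fluorescence after 23 hr at 37 C. HepG2-CYP2B6-hCAR cells got compounds at 15 concentrations with PK11195 at 0.75 uM final.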

The nature of assay [17]: qHTS assay to identify small molecule antagonists of the constitutive androstane receptor (CAR) signaling pathway - cell viability counter screen (AID 1224837). Further: nearly all actives have a fitted effect of over 45% in size. Summed up:
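To flag cytotoxic false antagonists, HepG2 hCAR/CYP2B6-2.2kb cells were treated 23 hr with 15-concentration compound series and 50 nM CITCO at 37 C/5% CO2; CellTiter-Fluor fluorescence was the measured end point.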

The nature of assay [18]: qHTS assay to identify small molecule agonists of the RXR signaling pathway - cell viability counter screen (AID 1159529). Further: nearly all actives have a fitted effect of over 50% in size. The method in brief: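 CellTiter-Glo luminescence gave viability in the wells also read for beta-lactamase. Cells (RXR-alpha-UAS-bla HEK 293T, 2% charcoal-stripped FBS medium) had 5 hr plating, then 16 hr compound exposure at 37 C; tetraoctyl ammonium bromide served as positive control.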

The nature of assay [19]: qHTS assay to identify small molecule antagonists of the estrogen related receptor (ERR) signaling pathway from Tox21 library - cell viability counter screen (AID 1224834). Further: nearly all actives have a fitted effect of over 30% in size. Further: potency means the concentration at half of the fitted maximal effect. Summed up: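 Seeded ERR cells were rested 6 h at 37 C/5% CO2 before compounds, positive and negative controls or DMSO were added. Incubation continued for 17.5 h, and viability was then quantified by CellTiter-Fluor fluorescence.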

For assay [20], the target named is Nuclear receptor subfamily 1 group I member 3 (Homo sapiens) (UniProt Q14994). Briefly: qHTS assay to identify small molecule antagonists of the constitutive androstane receptor (CAR) signaling pathway (AID 1224838).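 Further: HepG2 cells stably expressing hCAR with CYP2B6 luciferase reporter stimulated by CITCO; nearly all actives have a fitted effect of over 40% in size.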 The method in brief: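 Human hepatoma HepG2 cells expressing hCAR and a CYP2B6 promoter (2.2 kb) luciferase construct; compound titration (15 points) with 50 nM CITCO final, 24 h at 37 C/5% CO2; luminescence via ONE-Glo after 30 min at room temperature.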

Results filed as inconclusive are left out. Values without a mark were called inactive. Active and inactive are the calls of the source. Unless noted, the call rests on the fitted dose curve; in most records, active means well fitted curve in the direction sought with a large enough effect in the repeat runs; inconclusive means weak or mixed curves; inactive means no such curve, though single readings can be large; an effect the other way counts as inactive or inconclusive.

Sequence of Retinoic acid receptor RXR-alpha (Homo sapiens) (P19793 whole entry, looked up): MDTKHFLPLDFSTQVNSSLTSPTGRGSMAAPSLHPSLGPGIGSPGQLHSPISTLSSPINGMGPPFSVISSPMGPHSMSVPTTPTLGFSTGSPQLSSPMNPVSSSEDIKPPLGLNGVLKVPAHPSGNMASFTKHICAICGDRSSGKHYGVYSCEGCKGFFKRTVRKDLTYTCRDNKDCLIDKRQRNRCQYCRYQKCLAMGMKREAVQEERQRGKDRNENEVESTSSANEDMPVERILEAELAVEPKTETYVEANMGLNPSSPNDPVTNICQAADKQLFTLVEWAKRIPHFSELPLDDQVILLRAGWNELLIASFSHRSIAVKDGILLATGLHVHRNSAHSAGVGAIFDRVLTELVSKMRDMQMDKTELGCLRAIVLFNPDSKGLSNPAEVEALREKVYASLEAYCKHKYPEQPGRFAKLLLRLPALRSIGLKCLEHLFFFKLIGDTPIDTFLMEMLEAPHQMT
Sequence of Luciferin 4-monooxygenase (Photinus pyralis) (P08659 whole entry, looked up): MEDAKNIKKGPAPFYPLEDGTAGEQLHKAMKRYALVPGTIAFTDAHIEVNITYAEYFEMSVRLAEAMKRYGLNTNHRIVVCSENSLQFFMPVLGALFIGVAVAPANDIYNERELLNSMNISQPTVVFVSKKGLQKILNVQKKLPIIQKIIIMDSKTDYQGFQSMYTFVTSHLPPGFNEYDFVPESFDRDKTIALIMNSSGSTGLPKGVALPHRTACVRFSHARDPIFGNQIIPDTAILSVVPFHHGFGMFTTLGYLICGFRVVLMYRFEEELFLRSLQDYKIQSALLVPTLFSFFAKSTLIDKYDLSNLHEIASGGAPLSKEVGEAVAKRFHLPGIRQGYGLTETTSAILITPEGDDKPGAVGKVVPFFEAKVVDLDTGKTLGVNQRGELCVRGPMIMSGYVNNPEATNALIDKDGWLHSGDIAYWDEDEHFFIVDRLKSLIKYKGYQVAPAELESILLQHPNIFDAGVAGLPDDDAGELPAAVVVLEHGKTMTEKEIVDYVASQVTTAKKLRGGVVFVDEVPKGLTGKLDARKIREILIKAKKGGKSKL
Sequence of Nuclear receptor subfamily 1 group I member 3 (Homo sapiens) (Q14994 whole entry, looked up): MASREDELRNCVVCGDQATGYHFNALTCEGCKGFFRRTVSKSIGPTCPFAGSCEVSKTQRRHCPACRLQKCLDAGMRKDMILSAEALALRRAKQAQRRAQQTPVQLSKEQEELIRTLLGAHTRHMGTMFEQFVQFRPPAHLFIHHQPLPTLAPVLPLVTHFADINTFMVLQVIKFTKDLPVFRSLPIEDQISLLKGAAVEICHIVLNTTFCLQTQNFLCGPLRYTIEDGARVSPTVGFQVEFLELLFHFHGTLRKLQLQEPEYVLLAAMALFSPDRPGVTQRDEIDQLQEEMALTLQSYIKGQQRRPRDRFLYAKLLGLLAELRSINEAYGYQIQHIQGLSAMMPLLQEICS

As to `c1ccccc1`, the result in [1], in assay [2], in assay [3], in [4], in [5] and in assay [6] was inactive. Further, the result in assay [7], in assay [8], in assay [9], in assay [10], in assay [12] and in assay [16] was inactive. Besides, the Potency result in [11], in assay [13], in assay [14], in [15] and in assay [17] was “inactive” throughout.

Turning to `CN(C)CCOCCN(C)CCO`, the result in assay [1], in assay [2], in assay [3], in assay [4], in assay [5] and in assay [6] was inactive. Further, the outcome in assay [7], in [8], in [10], in [18], in [12] and in [16] was inactive. The Potency entry in assay [11], in assay [13], in assay [14], in assay [15] and in [17] was “inactive” throughout.

As to `C=C(C)C(=O)OC1CC(C)CC(C)(C)C1` (stereo not drawn), the compound was called inactive in [1], in assay [2], in assay [3], in assay [4], in assay [5] and in assay [7]. Besides, the compound was called inactive in [8], in [9], in [10], in assay [18], in assay [12] and in [16]. For the same compound, the Potency entry in assay [11], in assay [13], in assay [14], in [19], in [15] and in assay [17] was “inactive” each time.

Turning to `C=CC(C)(O)CC/C=C(\C)CC` (stereo not drawn), the compound was classed as inactive in assay [1], in assay [2], in assay [3], in [4], in assay [5] and in assay [7]. Further, the result in assay [8], in assay [9], in assay [10], in assay [18], in [12] and in assay [16] was inactive. The Potency result in assay [11], in assay [13], in assay [14], in [19], in assay [15] and in assay [17] was “inactive” in each case.

Consider `COc1cc([N+](=O)[O-])ccc1N`, for which the outcome in [2], in assay [3], in assay [4], in assay [5], in [6] and in assay [7] was inactive. For the same compound, the result in assay [8], in assay [10], in assay [18] and in assay [12] was inactive. The Potency entry in assay [11], in assay [13], in assay [14] and in assay [20] was “inactive” in each case. Further, the Potency in assay [19] was 24.3 µM (active).

In the case of `Cc1ccccc1N1CCN(CCc2nnc3n2CCCC3)CC1`, the compound was called inactive in assay [1], in assay [2], in assay [3], in assay [4], in assay [5] and in assay [6]. Also, the call in assay [7], in assay [8], in assay [10], in assay [18], in assay [12] and in assay [16] was inactive. In addition, the Potency result in assay [11], in assay [13], in [19], in assay [15] and in assay [17] was “inactive” throughout.

In the case of `O=C(O)CCNC(=O)c1ccccc1`, the call in [3], in [4], in assay [5], in assay [7], in [8] and in assay [9] was inactive. Besides, the call in assay [10], in assay [12] and in [16] was inactive. The Potency result in assay [11], in assay [13], in assay [14], in assay [19], in assay [15] and in assay [17] was “inactive” each time.

Consider `CC(C)CCO`, for which the result in assay [1], in assay [2], in [3], in assay [4], in assay [5] and in assay [6] was inactive. Further, the compound was called inactive in [7], in assay [8], in assay [10], in [12] and in assay [16]. Moreover, the Potency result in [11], in assay [13], in [14], in assay [15] and in [17] was “inactive” throughout.

(Values after PubChem BioAssay (Tox21).)
